Only some compounds are listed: those with a hit (about 9.2% of all), similar ones and a draw of the others.
Rab9 prom act = activates the Rab9 promoter; Huh7 Rab9 promoter-luciferase reporter, luminescence, 24 h; Potency, µM (highest dose often 9.22 µM), inactives show top-dose activation, negative = inhibition, usual class: activators; 2.8% of 320,000 active; note: % of control where 0% means no effect; nearly all actives have a fitted effect of over 60% in size
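Cells were plated at 1500 per well in reduced-serum medium with 10% FBS and left 2 h. Compound in DMSO was then added for 24 h at 37 °C. Reporter signal was read by luminescence after 10 min with luciferase detection reagent.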
FLuc modulator = firefly luciferase modulation, counter-screen for miR-21 project | P08659 | 6.9% of 360,000 active | purified FLuc, Km substrates, luminescence inhibition | Potency, µM (doses to about 57.5 µM), for the others: at the highest dose activity change, negative = inhibition, most hits filed as inhibitors | AID 588342;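 note: plate controls were vehicle for no effect and reference inhibitor for full effect; nearly all actives have a fitted effect of over 55% in size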
Target sequence (P08659 whole entry, looked up): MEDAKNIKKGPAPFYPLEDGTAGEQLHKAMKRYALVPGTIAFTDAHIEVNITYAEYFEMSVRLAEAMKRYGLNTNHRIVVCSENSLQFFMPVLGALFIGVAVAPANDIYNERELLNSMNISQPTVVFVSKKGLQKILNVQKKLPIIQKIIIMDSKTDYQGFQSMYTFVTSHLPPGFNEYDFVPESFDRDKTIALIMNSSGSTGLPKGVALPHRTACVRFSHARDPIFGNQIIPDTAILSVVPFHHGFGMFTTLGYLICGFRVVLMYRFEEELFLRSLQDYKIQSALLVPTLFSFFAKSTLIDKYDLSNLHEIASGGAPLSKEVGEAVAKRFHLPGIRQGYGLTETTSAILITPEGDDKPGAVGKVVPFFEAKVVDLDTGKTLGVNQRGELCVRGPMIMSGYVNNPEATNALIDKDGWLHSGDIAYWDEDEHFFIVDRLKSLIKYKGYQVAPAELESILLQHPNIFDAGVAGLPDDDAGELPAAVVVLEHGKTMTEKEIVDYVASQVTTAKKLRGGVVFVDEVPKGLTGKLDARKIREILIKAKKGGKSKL
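Purified P. pyralis luciferase (10nM final) with 10uM D-luciferin and 10uM ATP (Km levels) in 50mM Tris acetate pH 7.5, 10mM Mg acetate, 0.01% Tween-20, 0.05% BSA; qHTS 6-point titration, ~60 µM downward; luminescence read.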
SMN2 splice enh = SMN2 splice variant enhancement | AID 1458 | Potency, µM (highest dose often 46.1 µM), for inactives: at the highest dose activity change, positive = activation, actives largely listed as activators | 2.8% of 210,000 active | HEK293 SMN2-luciferase splicing reporter, luminescence, 30-36 h; note: % of control where 0% means no effect; nearly all actives have a fitted effect of over 55% in size
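qHTS luciferase splicing reporter: luminescence rises when SMN2 exon 7 is included in transfected HEK293 cells. Compound exposure lasted 30-36 h at 37C, with 4.5 mM final sodium butyrate as control, followed by a ONE-Glo read.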
NPC1 promoter act = activates the NPC1 promoter | Huh7 NPC1 promoter luciferase reporter, 24 h | Potency, µM (highest dose often 9.22 µM), for the others: top-dose activation, actives largely listed as activators | 2.4% of 320,000 active; note: % of control where 0% means no effect; nearly all actives have a fitted effect of over 60% in size
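Huh7 reporter cells (NPC1 promoter driving luciferase) are dosed with compound for 24 h at 37 °C, 5% CO2; luciferase detection reagent is then added and luminescence measured after 10 min at ambient temperature.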
ELG1 DNA repair = ELG1-dependent DNA repair inhibition. HEK293T ELG1-luciferase reporter, luminescence, 16 h; DNA damage induced by 5-fluorouridine. Potency, µM (series often up to 46.1 µM), for inactives: top-dose activity change, negative = inhibition, hits mostly inhibitors. AID 504467. 2.3% of 330,000 active; note: % is set by controls: 0 for no effect and ±100 for the full control effect; nearly all actives have a fitted effect of over 55% in size
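Cells (2,000 per well) received 5-fluorouridine plus test compound or DMSO and were incubated 16 hr at 37 °C, 5% CO2. Luciferase activity was read by luminescence 30 min after ONE-Glo addition; signal suppression marked inhibition of damage-induced ELG1 function.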
ELG1 genotox = induces genotoxicity in HEK293T cells with luciferase-tagged ELG1 | AID 504466 | HEK293T ELG1-luciferase reporter, luminescence, 16 h | 1.3% of 330,000 active | Potency, µM (top dose mostly 46 µM), for inactives: top-dose activity change, positive = activation, hits mostly activators; note: % of control where 0% means no effect; nearly all actives have a fitted effect of over 60% in size
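Luminescence read-out: rising ELG1-luciferase signal, reflecting elevated ELG1 protein under genetic stress, flags genotoxic compounds. Cells were treated for 16 hr at 37 °C before ONE-Glo detection.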
* = called active by the depositor; ? = inconclusive; nt = no result given; [ ] = remark or other dose. Calls come from the whole dose curve; as a rule, active = well fitted curve in the direction sought with a large enough effect; inconclusive = small, poorly fitted or top-dose-only effect, or another doubt; inactive = no such curve, though single readings can be large; an effect the other way counts as inactive or inconclusive. Potency is the fitted concentration of half-maximal effect.

SMILES	Rab9 prom act	FLuc modulator	SMN2 splice enh	NPC1 promoter act	ELG1 DNA repair	ELG1 genotox
COc1ccc(CNC(=O)Cc2c(C)c3ccc(O)cc3oc2=O)cc1	nt	7.57µM*	-1.4%	nt	nt	nt
Cc1cc(C)c(NC(=O)CSc2nc(C)cc(C)c2C#N)c(C)c1	nt	0.4%	-4.2%	nt	nt	nt
O=C(NC1CCCC1)c1ccc(CN2CCOCC2)cc1	15.9%	-5.4%	-1.2%	9.2%	?	11.6%
Brc1ccccc1OCCCCn1cnc2ccccc21	-0.7%	10.7µM*	-46.0%	-3.6%	?	?
Cc1cc2c(cc1S(=O)(=O)NCc1ccc(F)cc1)OCCN2C	nt	-13.4%	nt	nt	nt	nt
COc1ccc(/C=N\NC(=O)c2cc(O)c(O)c(O)c2)cc1COc1ccc(C(=O)OCC(C)C)cc1	4.4%	23.9µM*	nt	-6.4%	?	?
CCOc1ccc2ncc(S(=O)(=O)c3ccccc3)c(N3CCN(c4ccc(OC)cc4)CC3)c2c1	-0.4%	-2.5%	-9.7%	1.4%	18.4µM*	-7.0%
COc1ccc(NC(=O)/C(C#N)=C/c2ccc[nH]2)c(OC)c1	?	-1.6%	nt	3.16µM*	4.3%	14.3%
CCCNC(=O)CCc1nnc2ccc(N3CCN(c4cccc(OC)c4)CC3)nn12	nt	2.5%	nt	nt	nt	nt
Cc1nn(C)cc1/C=C/C(=O)c1ccccc1	?	1.51µM*	19.1%	?	?	?
CC(=O)c1cccc(S(=O)(=O)NCC2CCCCC2)c1	?	-1.2%	?	0.0005µM*	-6.5%	-0.1%
COc1ccc2[nH]cc(C=O)c2c1	-4.3%	-1.7%	-13.6%	8.4%	14.5%	-1.7%
Cc1ccc(C(=O)N2N=C(c3ccc(NS(C)(=O)=O)cc3)CC2c2cccs2)cc1 (stereo not given)	-1.9%	-0.2%	nt	-4.2%	?	-3.1%
Cc1cccc(NC(=O)c2ccccn2)c1C	3.55µM*	?	-0.5%	?	?	16.3%
CC(=O)CCc1ccc(OCCCOc2cccc3cccnc23)cc1	0.0%	21.3µM*	nt	5.1%	-15.1%	2.7%
CCc1cc(C(=O)Nc2ccccc2)cs1	2.24µM*	-17.4%[2.3 µM]	34.9%	-9.5%	?	?
CCOc1ccc(S(=O)(=O)/N=C(/Nc2ccc(OC)cc2)c2ccccc2)cc1	8.8%	-2.3%	nt	12.0%	14.5%	5.6%
Cc1nn(CC2CCCCC2)c(N)c1-c1ccccc1	?	16.9µM*	-12.9%	29.5%	?	?
O=C(/C=C/c1cn(-c2ccccc2)nc1-c1cccnc1)N1CCCCC1	10.1%	15.1µM*	3.2%	-0.3%	-27.9%	-3.6%
COc1ccc(S(=O)(=O)NCC(c2ccco2)S(=O)(=O)c2cccs2)cc1F (stereo not given)	nt	0.1%	nt	nt	nt	nt
CCOc1ccccc1C(=O)Nc1ccc(NC(=O)c2ccccc2)cc1	10.5%	0.7%	nt	-0.7%	7.9%	16.4%
Cc1ccc(OCCCCn2cnc3ccccc32)c(C)c1	-1.5%	10.7µM*	-75.7%	1.8%	-16.9%	4.1%
O=C(CCl)N(Cc1cc(=O)[nH]c2ccccc12)c1ccccc1	-25.2%	0.0%	nt	-17.2%	13µM*	-17.9%
COc1ccc(C2=NN3C(C2)c2ccccc2OC32C(=O)N(C)c3ccccc32)cc1 (stereo not given)	4.1%	10.7µM*	4.3%	2.7%	?	14.6µM*
Cc1nn(C)cc1/C=N\NC(=O)c1csc2c1CCCC2	14.5%	-18.1%	nt	3.0%	?	1.5%
C=CCn1c(SCC(=O)NC(=O)c2cccc([N+](=O)[O-])c2)nnc1-c1ccccc1F	0.2%	-1.0%	-1.6%	-0.3%	-1.6%	0.7%
COc1ccccc1C(=O)NC(C)c1nc2ccccc2[nH]1 (stereo not given)	-5.8%	0.2%	-9.9%	-2.2%	16.3%	-0.6%
CC(C)OCCCNC(=O)CCCn1c(SCC(N)=O)nc2c(sc3ccccc32)c1=O	nt	-0.7%	12.1%	nt	nt	nt

Compound activity as filed in PubChem.
